About 280 (8.5%) of roughly 3,300 compounds were called active. For the sample, actives were picked, then their nearest neighbours and some compounds at random. Values without a mark were called inactive.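 Rule for the calls: active = mean growth inhibition over the two runs of 50% or more; inactive = mean growth inhibition under 50%.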
Experiment: A549 NSCLC cell proliferation inhibitors – ATP luminescence, human non-small cell lung line, primary screen (AID 371);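 note: compound exposure lasted 72 h before the ATP read; 0% = untreated cell signal and 100% = no luminescence left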
Conditions: at 10 µM, hits give high values

Point of comparison: `CCOC(=O)c1[nH]c2cc3c(cc2c1NC(=O)CN1CC(C)CC(C)C1)OCO3` (stereo not given), growth inhibition 6.05%. Against it:
- O=C1OC(Nc2ccc(Br)cc2F)c2ccccc21 (stereo not given) — lower, 3.02%
- CC(=O)Nn1cnc2c(c1=O)C1(CCCC1)Cc1ccccc1-2 — higher, 16.8%
- N#CCc1nc2c3c4c(sc3ncn2n1)CCCC4 — higher, 9.82%
- COc1ccc(C(=O)Nc2nc(N)n(-c3ccccc3)n2)cc1OC — lower, 1.17%
- Nc1nc(NC(=O)Cc2ccccc2)nn1-c1ccccc1 — higher, 6.96%
- Cc1ccc(-n2c(N)c(C(N)=O)sc2=S)cc1 — higher, 6.9%
- CCCC(=O)Nc1nn(CCC)c2nc3ccccc3cc12 — lower, -8.01%
- CN1C(=O)c2c(sc3c2CCCC3)NC1c1ccccc1O (stereo not given) — higher, 27.8%
- COc1cccc(C2C(C(=O)c3cc4ccccc4o3)=C(O)C(=O)N2CCN(C)C)c1OC (stereo not given) — lower, 1.22%
- CCOC(=O)c1cnn2c1[nH]c(=O)c1ccccc12 — higher, 7.89%
- CCO/C(C)=N/n1c2nc3ccccc3nc2c2c(=O)n(CC(C)C)c(C)nc21 — lower, 3.19%
- Cc1cc2ccccc2cc(C)c1=O — higher, 9.2%
- Cc1cc(=O)oc2c(CN3CCC(C)CC3)c(O)c(Cl)cc12 — lower, -0.87%
- O=C(CC(c1ccc(F)cc1)c1ccco1)N1CCCC1 (stereo not given) — higher, 7.48%
- Nn1c(SCC(=O)Nc2ccc3c(c2)OCCO3)nnc1C(F)(F)F — higher, 14.6%
- c1ccc(-c2nnc3n2N=C(c2ccc4c(c2)OCO4)CS3)nc1 — higher, 13.4%
- COc1ccc(OC)c(C2=Nn3c(nnc3C3CCCCC3)SC2)c1 — higher, 47.4%
- O=S1CCCSC1c1cccnc1 (stereo not given) — lower, -0.58%
- COc1ccc(/C(O)=C2\C(=O)C(=O)N(c3cc(C)on3)C2c2ccccc2OC)cc1C (stereo not given) — higher, 7.8%
- COc1cccc(-c2nc(NCc3ccco3)c3ccccc3n2)c1O — higher, 9.14%
- COc1cccc(-c2nc(NC(C)(C)C)c3ccccc3n2)c1O — higher, 20.9%
- COC(=O)CNc1nc(-c2cccnc2)nc2ccccc12 — higher, 6.85%
- CCN(CC)c1nc(-c2cccc(OC)c2O)nc2ccccc12 — higher, 13.8%
- CC1(C)Cc2nc(NCCCO)c(C#N)cc2CO1 — lower, -0.91%
- CCCCOC(=O)C(C)c1c(C)[nH]c(=S)[nH]c1=O (stereo not given) — lower, 5.11%
- O=C(Nc1ncccc1Cl)c1cccc(F)c1 — higher, 7.47%
- COc1ccc(C2C(C#N)=C(SC)NC3=C2C(=O)CC(C)(C)C3)cc1 (stereo not given) — higher, 11.2%
- Fc1cnc(N2CCOCC2)nc1NCc1ccccc1 — lower, -1.26%
- Oc1ccccc1-c1nc(NCc2ccco2)c2ccccc2n1 — higher, 31.9%
- COc1cccc(COc2nc3c(c(=O)n(C)c(=O)n3C)n2C)c1 — higher, 29.5%
- COc1cccc(OC)c1C(=O)Nc1nc2ccc(S(C)(=O)=O)cc2s1 — higher, 11.2%
- CCCCOc1ccccc1C(=O)NCCCC(=O)O — lower, -2.38%
- CCCOc1ccccc1C(=O)NCCCC(=O)O — lower, -12.4%
- Cc1ccccc1NC(=O)NCCc1nc2ccccc2[nH]1 — lower, -5.83%
- COc1ccc(C(O)C(CN2CCOCC2)c2ccccc2)cc1 (stereo not given) — lower, 2.01%
- COc1ccc(C(=O)CCN2CCCCCC2)cc1 — lower, 2.68%
- Cc1cc(C)nc(N(C#N)CN2C(=O)c3ccccc3C2=O)n1 — lower, -0.78%
- COC(=O)c1ccc(C(=O)OC)c(NC(=O)c2cc3ccccc3o2)c1 — lower, 5.58%
- COC(=O)/C(C#N)=C1/SC=C(C)N1c1ccccc1 — lower, 4.54%
- C=CCOc1nc2c(c(=O)n(Cc3ccc(Cl)c(Cl)c3)c(=O)n2C)n1C — higher, 35.1%
- Cn1c(=O)c2c(nc(NCc3ccco3)n2Cc2ccccc2Cl)n(C)c1=O — lower, 2.6%
- Cn1c(=O)c2c(nc(NCc3ccco3)n2Cc2ccc(Cl)cc2Cl)n(C)c1=O — lower, 0.48%
- Cn1c(OCc2ccc3c(c2)OCO3)nc2c1c(=O)n(Cc1cccc(Cl)c1)c(=O)n2C — lower, -0.73%
- CNC(=O)c1cc2ccccc2o1 — lower, -3.18%
- O=c1cc(O)nc2n1CCCS2 — lower, 2.49%
- COC(=O)C(NC(=O)c1ccco1)(Nc1ccc(Br)cn1)C(F)(F)F (stereo not given) — higher, 22.7%
- CCOC(=O)CC(C#N)c1cn(C)c2ccccc12 (stereo not given) — lower, 3.83%
- C=CC[N+](C)(C)CCCNC(=O)/C=N/O — lower, -6.91%
- COc1cccc(C(=O)Nc2ccc(-c3nnc(-c4ccco4)o3)cc2)c1 — higher, 23.8%
- CCN(CC)CCn1c(O)c(N=O)c2ccccc21 — lower, 2.91%
- Cn1c(N2CCOCC2)nc2c1c(=O)n(Cc1ccc(Cl)cc1)c(=O)n2C — higher, 17.2%
- Cn1c(N2CCN(c3ccccn3)CC2)nc2c1c(=O)n(Cc1ccccc1Cl)c(=O)n2C — higher, 7.18%
- Cn1c(N2CCOCC2)nc2c1c(=O)n(Cc1ccc(Cl)c(Cl)c1)c(=O)n2C — higher, 36.7%
- Cn1c(NCc2cccnc2)nc2c1c(=O)n(Cc1ccccc1F)c(=O)n2C — higher, 18.8%
- COc1ccc(Cn2c(=O)c3c(nc(NCCO)n3C)n(C)c2=O)cc1 — lower, 3.12%
- COCCNc1nc2c(c(=O)n(Cc3ccc(OC)cc3)c(=O)n2C)n1C — higher, 12.2%
- Cn1c(=O)n(Cc2ccccc2)c(=O)c2c1nc(NCC1CCCO1)n2Cc1ccccc1 (stereo not given) — higher, 45.3%
- Cn1c(NCc2ccccc2)nc2c1c(=O)n(Cc1ccccc1)c(=O)n2C — higher, 39.1%
- CCCCCSc1nc(O)cc(=O)[nH]1 — lower, -0.41%
- Cc1nc2c(=O)n(C)c(=O)[nH]c2n1Cc1ccccc1 — higher, 8.92%
- O=C1C2ON(c3ccccc3)C(c3cccnc3)C2C(=O)N1c1ccccc1 (stereo not given) — lower, -1.13%
- CCc1c(C(=O)O)[nH]c2ccc(Br)cc12 — higher, 6.3%
- CCOC(=O)c1[nH]c2ccc(OC)cc2c1C — higher, 12.4%
- Cc1cccc(N2CC(=O)N(c3cccc(C)c3)CC2=O)c1 — lower, 3.38%
- CCN(CC)CCNC(=O)c1c(C)oc2cc(Br)c(OC)cc12 — higher, 29.2%
- COc1ccccc1N1CCN(C(=O)c2c(C)cc(=O)oc2C)CC1 — lower, -0.18%
- CCCCOc1ccc(-c2nnc(N)s2)cc1 — higher, 21.4%
- CCOc1ccc(Cc2nc(N)nc(N)n2)cc1 — lower, 2.96%
- COC(=O)c1ccccc1N1C(=O)[C@@H]2C(c3ccc(Br)cc3)=NO[C@@H]2C1=O — lower, 3.29%
- O=C(NCc1ccco1)c1ccc(=O)[nH]n1 — lower, -4.07%
- O=C(NCc1ccco1)c1ccc(=O)oc1 — lower, -3.09%
- c1ccc(-c2nn3c(C4CCCCC4)nnc3s2)cc1 — lower, 5.6%
- CCC(=O)N(Cc1cccs1)C1CCOC(C)(C)C1 (stereo not given) — lower, 3.04%
- CCCCNC(=O)c1c(N)n(/N=C/c2cccnc2)c2nc3ccccc3nc12 — lower, 5.46%
- CN(Cc1ccccc1)Cc1c[nH]c2ccccc12 — lower, 5.38%
- CN=c1sc2ccccc2n1CC(O)COc1ccccc1 (stereo not given) — higher, 25.3%
- CC(C)NCC(O)COc1ccc(CC(N)=O)cc1 (stereo not given) — lower, -2.65%
- O/N=C/c1ccc(OCC(O)COc2ccc(/C=N/O)cc2)cc1 — lower, -5.19%
- CN(C)CC(O)COc1cccc(OCC(O)CN(C)C)c1 (stereo not given) — lower, 2.88%
- COCCc1ccc(OCC(O)CNC(C)C)cc1 (stereo not given) — lower, 1.47%
- CC1(C)NC(=O)N(CC(O)Cn2nnc3ccccc32)C1=O (stereo not given) — higher, 8.44%
- CC(C)NCC(O)COc1ccc(CCOCC2CC2)cc1 (stereo not given) — lower, -0.79%
- OC(CNCCCN1CCCCC1)COc1ccccc1 (stereo not given) — lower, 4.57%

For `O=C(Nc1nc(NC(=O)c2ccco2)n(-c2ccccc2)n1)c1ccccc1`, the growth inhibition was 82.7% (active).
With `CC(C)OC(=O)c1c2nc3ccccc3nc2n2c1[nH]c(=O)c1ccccc12` the growth inhibition was 60.3% (active).
With `c1cc2c(cc1C1=Nn3c(nnc3C3CCCCC3)SC1)OCO2` the growth inhibition was 50.2% (active).
In the case of `CCC(C)Nc1nc(-c2cccc(OC)c2O)nc2ccccc12` (stereo not given), the growth inhibition was 71.5% (active).
In the case of `COc1cccc(-c2nc(NC(C)C)c3ccccc3n2)c1O`, the growth inhibition was 77.9% (active).
For `c1ccc(N2CCN(c3nc(NCc4ccco4)c4ccccc4n3)CC2)cc1`, the growth inhibition was 90.4% (active).
In the case of `CCCNCC(O)COc1ccccc1C(=O)CCc1ccccc1` (stereo not given), the growth inhibition was 54.2% (active).
For `COc1ccc(C(=O)C(CN2CCCC2)c2ccccc2)cc1` (stereo not given), the growth inhibition was 88.2% (active).
With `Cn1c(OCc2ccco2)nc2c1c(=O)n(Cc1ccc(Cl)c(Cl)c1)c(=O)n2C` the growth inhibition was 59% (active).
In the case of `Cn1c(NCc2ccco2)nc2c1c(=O)n(Cc1ccc(Cl)c(Cl)c1)c(=O)n2C`, the growth inhibition was 70% (active).
In the case of `Cn1c(NCC(O)c2ccccc2)nc2c1c(=O)n(Cc1ccc(Cl)c(Cl)c1)c(=O)n2C` (stereo not given), the growth inhibition was 88% (active).
With `Cn1c(NCc2ccccc2)nc2c1c(=O)n(Cc1ccc(Br)cc1)c(=O)n2C` the growth inhibition was 72.5% (active).
With `Cn1c(N2CCN(c3ccccn3)CC2)nc2c1c(=O)n(Cc1ccc(Cl)cc1)c(=O)n2C` the growth inhibition was 50.6% (active).
For `Cn1c(NCC(O)c2ccccc2)nc2c1c(=O)n(Cc1ccc(Cl)cc1)c(=O)n2C` (stereo not given), the growth inhibition was 71.7% (active).
For `COc1cc2c(C(=O)N3CCN(c4ccccc4)CC3)c(C)oc2cc1Br`, the growth inhibition was 60.9% (active).
For `CCCCOc1ccc(CN(C)c2ncnc(N)n2)cc1`, the growth inhibition was 51.9% (active).
For `O=C1c2ccccc2-c2onc3ccc(NCc4ccco4)c1c23`, the growth inhibition was 50.2% (active).
With `CN(CC(O)COc1ccc(OCC(O)CN(C)C2CCCCC2)cc1)C1CCCCC1` (stereo not given) the growth inhibition was 50.1% (active).
In the case of `N#Cc1ccc(-c2ccc(OCC(O)Cn3nnc4ccccc43)cc2)cc1` (stereo not given), the growth inhibition was 57.7% (active).
For `CN(C)CC(O)COc1ccc(C(C)(C)c2ccc(OCC(O)CN(C)C)cc2)cc1` (stereo not given), the growth inhibition was 89.2% (active).
For `CN(C)CC(O)COc1ccc(-c2ccc(C#N)cc2)cc1` (stereo not given), the growth inhibition was 64.2% (active).
